The list is not random: actives were taken first. Their share in the collection is about 5.3%.
CtBP-E1A inh = inhibitors of CtBP/E1A interaction; AID 651724; activity change, % (no concentration beside the values); AlphaScreen GST-E1A/His-CtBP binding, 1536-well; hits give low values; actives 0.49% (n = 340,000); in the data active = activity change below about -65%; inconclusive = mostly about -30% to -63%; note: % is set by controls: 0 for no effect and ±100 for the full control effect
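GST-E1A and His-tagged CtBP (125 nM each as 5X stock) were preincubated with pin-transferred compound for 2 h at 37 °C in the dark, then glutathione donor and nickel acceptor beads were added for 1 h before AlphaScreen reading.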
BAZ2B block = BAZ2B (human) inhibition; Q9UIF8; AlphaScreen BAZ2B-H3K14Ac peptide displacement; Potency, µM (doses to about 114 µM), inactives show at the highest dose activity change, negative = inhibition, usual class: inhibitors; actives 4.4% (n = 360,000); note: potency is the fitted concentration of half-maximal effect; % is set by controls: 0 for no effect and ±100 for the full control effect; nearly all actives have a fitted effect of over 60% in size
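BAZ2B 50 nM plus b-H3(5-23)K14Ac 50 nM, PBS pH 7.4/0.01% Tween-20, 30 min RT; compound added (max 110 uM), 30 min RT; streptavidin donor/Ni-chelate acceptor beads 10 ug/mL final, 20 min dark; AlphaScreen read.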
Six1-Eya2 blk = blocks human Six1 binding to Eya2; Q15475+O00167; AlphaScreen GST-Six1/His-Eya2 binding, biochemical; hits give low values; activity change, % (no concentration beside the values); actives 0.56% (n = 360,000); in the data active = activity change below about -65%; inconclusive = mostly about -30% to -63%; note: % is set by controls: 0 for no effect and ±100 for the full control effect
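GST-Six1 + His-Eya2 (5X stock: 250/500 nM); Tris pH 8.0, 300 mM NaCl, 0.05% BSA, 0.02% Tween 20; GSH donor/Ni acceptor beads; 1 h 37 °C dark; AlphaScreen readout.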
JMJD2A Tudor inh = blocks the human JMJD2A Tudor domain; O75164; AlphaScreen JMJD2A-Tudor / H3K4me3 peptide binding; Potency, µM (titrated, usually from 114 µM), for the others: top-dose activity change, negative = inhibition, usual class: inhibitors; actives 4.4% (n = 390,000); AID 504339; note: potency is the fitted concentration of half-maximal effect; % is set by controls: 0 for no effect and ±100 for the full control effect; nearly all actives have a fitted effect of over 50% in size
HP1b binding inh = inhibitors of HP1-beta chromodomain binding to methylated histone tails; P83916; AlphaScreen HP1-beta / biotin-H3K9me3 peptide binding; Potency, µM (series often up to 114 µM), without a hit: top-dose activity change, negative = inhibition, most hits filed as inhibitors; actives 0.56% (n = 390,000); note: potency is the fitted concentration of half-maximal effect; nearly all actives have a fitted effect of over 70% in size
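Compound inhibition of the preformed complex between 50 nM HP1-beta and 50 nM biotinylated H3K9me3 peptide was read by AlphaScreen. Buffer was PBS pH 7.4 with 0.01% Tween-20. Incubations ran 30 min at room temperature, with 10 ug/mL donor/acceptor beads.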
TDP1 block = TDP1 (human) enzyme inhibition | Q9NUW8 | recombinant TDP1, AlphaScreen DNA substrate cleavage | Potency, µM (doses to about 130 µM), without a hit: at the top dose activity change, negative = inhibition, actives largely listed as inhibitors | actives 0.28% (n = 350,000) | AID 485290; note: potency is the fitted concentration of half-maximal effect; % is set by controls: 0 for no effect and ±100 for the full control effect; nearly all actives have a fitted effect of over 40% in size
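AlphaScreen read-out: signal falls as enzyme removes the 3' tyrosine-FITC from a 5'-biotinylated DNA oligo (15 nM, 5 min, RT). Enzyme was E. coli-made recombinant Tdp1 at 1 nM, exposed to compound for 15 min beforehand; beads 10 ug/ml, 10 min.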
Active calls of the source: *; ? = inconclusive; · = not tested or not shown; [ ] = another dose, or the depositor's remark. Unless noted, calls come from the whole dose curve; as a rule, active = well fitted inhibition curve with a large enough effect; inconclusive = small, poorly fitted or top-dose-only effect; inactive = no such curve, though single readings can be large or run the other way.

SMILES | CtBP-E1A inh | BAZ2B block | Six1-Eya2 blk | JMJD2A Tudor inh | HP1b binding inh | TDP1 block
Nc1nc(N)nc(-c2cc(O)ccc2O)n1 | -12.8 | 5.8% | -10.0 | -19.6% | 38.5% | -0.8%
Cc1ccc(C(=O)Nc2c(C(=O)Nc3ccc(C)c(C)c3)sc3nc(C)cc(C)c23)cc1 | · | -6.8% | · | -19.8% | 19.3% | 1.9%
COc1cc(CN2CCC(C(=O)NC3CCCC3)CC2)cc(Br)c1O | -0.3 | 50.1µM* | 1.0 | 3.16µM* | -50.5% | 0.0%
CCOCCCN(Cc1cc2cc(C)cc(C)c2[nH]c1=O)C(=O)N(CC)CC | 6.6 | 6.0% | 3.5 | 8.8% | 15.2% | 5.3%
COc1ccccc1-n1ncc2c(=O)[nH]c(SCC(=O)Nc3cccc(F)c3)nc21 | · | -3.8% | · | -13.3% | 3.3% | 2.5%
Clc1cccc(CN2CCN(c3ncccn3)CC2)c1Cl | 11.0 | ? | -2.4 | 20µM* | ? | ·
CN(C)c1ccc(C(CNC(=O)c2ccccc2F)N2CCc3ccccc32)cc1 (stereo not drawn) | · | 15.8µM* | · | 10µM* | ? | 11.2%
COc1ccc(C2N(Cc3ccccc3)C(=O)c3ccccc3N2C)cc1COc1ccc(NC(C)=O)cc1 (stereo not drawn) | · | · | · | ? | · | -10.4%
O=C(CN1CCCCCC1)Nc1ccc(F)c(F)c1 | 3.9 | 50.1µM* | 0.0 | 8.91µM* | ? | ·
CN(C)c1ccc(/C=C(\Cl)c2nc3ccccc3s2)cc1 | 0.1 | 44.7µM* | 9.3 | -32.9% | 7.0% | -2.7%
CC1(C)CO[C@@H](CC(=O)O)CN1 | · | · | · | · | · | 4.9%
NC(=S)NN=C1c2ccccc2-c2ccccc21 | · | ? | ? | 50.1µM* | ? | ·
CCOC(=O)/C(=N\Nc1ccc(OC)cc1)c1csc(Nc2ccccc2)n1 | 8.2 | ? | -22.2 | 39.8µM* | -20.4% | 7.8%
c1ccc(-c2cccc(-c3ccccc3)n2)cc1 | · | 175.7% | 36.5 | 133.6% | 168.9% | ·
Nc1ccc(O)c2c1C(=O)c1ccccc1C2=O | -86.0* | 3.98µM* | -84.5* | 5.62µM* | ? | ·
COc1cc(CNCc2ccc(OC)c(OC)c2OC)cc(OC)c1 | -6.6 | 50.1µM* | 0.2 | 2.51µM* | -49.6% | -8.4%
CC(=O)Nc1sc(N/N=C/c2ccc(C)cc2)nc1-c1ccc(C)cc1 | · | ? | -9.6 | 44.7µM* | ? | 1.4%
CCC/C=C/C(C)O (stereo not drawn) | · | · | · | · | · | 5.6%
Cc1ccc(C)c(NS(=O)(=O)c2cc3c(cc2C)n(C)c(=O)c(=O)n3C)c1 | · | 1.6% | · | -13.9% | 16.3% | 3.7%
O=C(OCC#CCSc1nnc(-c2ccc(Cl)cc2)o1)c1ccc(F)cc1 | · | · | · | 17.7% | · | -8.4%
Fc1ccc(CN2CCN(c3ncccn3)CC2)c(F)c1 | · | 3.6% | 1.7 | 17.8µM* | -23.6% | ·
CCOc1ccccc1Nc1nc(-c2ccc(C)cc2)c(CC(=O)O)s1 | · | -9.0% | · | -17.2% | 33.5% | 0.0%
Cc1nnc(Sc2cc(NCCO)c([N+](=O)[O-])c3nonc23)s1 | -11.0 | -20.4% | ? | ? | 12.6µM* | 1.6%
O=C(O)C1=C[C@H](c2ccccc2)C[C@H](OCCCCO)O1 | -1.7 | · | -0.3 | -16.0% | 19.6% | ·
Clc1ccccc1N1CCN(Cc2c[nH]c3ccccc23)CC1 | -21.1 | · | -6.6 | 20µM* | ? | ·
Nc1n[nH]c(N)c1N=Nc1ccc(Cl)cc1Cl | -11.5 | 31.6µM* | -19.6 | 31.6µM* | -11.5% | 1.9%
Cc1ccc(CSc2nnc(-c3ccccn3)n2C)cc1 | -0.4 | ? | -5.5 | -33.1% | 37.9% | 4.1%
COc1ccccc1-c1ccc(/C=C2/C=C(CC(C)C)OC2=O)o1 | 13.3 | 39.8µM* | 0.8 | ? | ? | 8.7%

Screening results (PubChem)
